Test results from PubChem BioAssay (Tox21).
Records with an inconclusive call do not appear. Entries that show only a call come without a potency. Active and inactive are the calls of the source. Unless noted, the call rests on the fitted dose curve; in most records, active means well fitted curve in the direction sought with a large enough effect in the repeat runs; inconclusive means weak or mixed curves; inactive means no such curve, though single readings can be large; an effect the other way counts as inactive or inconclusive.

Experiments:
[1] = qHTS assay to identify small molecule agonists of the hypoxia (HIF-1) signaling pathway - cell viability counter screen (AID 1224844; calls by dose curve; further: nearly all actives have a fitted effect of over 50% in size; further: potency means the concentration at half of the fitted maximal effect)
Outline: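 Luminescent ATP content (CellTiter-Glo, 30 min, room temperature) served as the viability measure in HRE-bla ME-180 cells exposed to compounds for 17 hrs in low-serum medium (0.5% dialyzed FBS).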

[2] = qHTS assay to identify small molecule agonists of H2AX (AID 1224845; active means well fitted activation curve with a large enough effect in the signal ratio in the repeat runs, not every such curve was filed as active; the % refers to the signal ratio)
Outline: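 Wild-type CHO-K1 cells, plated overnight, exposed 3hr at 37C to 15 concentrations (0.76% DMSO final). Lysed, then HTRF anti-pH2AX (S139) cryptate and anti-H2AX-d2 antibodies, 24 hr room temperature; 665/620 nm emission read.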

[3] = qHTS assay to identify small molecule agonists of the hypoxia (HIF-1) signaling pathway (AID 1224846; active means well fitted activation curve with a large enough effect in the signal ratio in the repeat runs, not every such curve was filed as active; the % refers to the signal ratio)
Outline: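 Measured by blue/green FRET after loading CCF4-AM: beta-lactamase expressed from a hypoxia response element in ME-180 cells. Test agents were delivered in DMSO and left 17 hrs; cells had been plated 5 hrs earlier in low-serum (0.5% dialyzed FBS) medium.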

[4] = qHTS assay to identify small molecule agonists of H2AX - cell viability counter screen (AID 1224847; calls by dose curve; further: nearly all actives have a fitted effect of over 30% in size; further: potency means the concentration at half of the fitted maximal effect)
Outline: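 Read-out: CellTiter-Glo luminescence, 30 min RT. Cells: wild-type CHO-K1, 1000/well, 10% FBS, plated overnight at 37C. Treatment: 15 concentrations, 3 hr, 37C, 0.76% DMSO.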

[5] = qHTS assay to identify small molecule antagonists of the estrogen related receptor (ERR) signaling pathway from Tox21 library (AID 1224848); further: nearly all actives have a fitted effect of over 50% in size; further: potency means the concentration at half of the fitted maximal effect
Outline: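 Luminescent reporter read-out (ONE-Glo) from NTP's ERR cell line after 18 h treatment at 37 C with DMSO-dissolved Tox21 compounds; cells pre-plated 6 h beforehand at 2,000 per well.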

[6] = qHTS assay to identify small molecule agonists of the estrogen related receptor (ERR) signaling pathway from Tox21 library (AID 1224849; calls by dose curve; further: nearly all actives have a fitted effect of over 15% in size); details: ERR reporter cell line, ONE-Glo luciferase, 18 h; at 92.4 µM (top of the series) unless noted
Outline: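 We plated ERR reporter cells, waited 6 h, added compounds in DMSO by pin tool and incubated them 18 h at 37 C. ONE-Glo was then added and luminescence read after 30 min.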

[7] = qHTS RealTime-Glo MT Cell Viability Assay in HepG2 cells - 24 hour (AID 1224867); further: nearly all actives have a fitted effect of over 50% in size; further: potency means the concentration at half of the fitted maximal effect
Outline: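 Cells + NanoLuc/prosubstrate dispensed (600 cells/well) → 5 h at 37 C/5% CO2 → compounds in DMSO transferred → 40 h incubation at 37 C, luminescence read at 0, 8, 16, 24, 32, 40 h.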

[8] = qHTS RealTime-Glo MT Cell Viability Assay in HEK293 cells - 32 hour (AID 1224868); further: nearly all actives have a fitted effect of over 50% in size; further: potency means the concentration at half of the fitted maximal effect
Outline: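 Tox21 10K qHTS, HEK293, 600 cells/well, RealTime-Glo reagent co-dispensed with cells; 5 h preincubation, compound by pintool, 37 C, luminescence at 0–40 h.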

[9] = A CellTox Green Cytotoxicity Assay to monitor cytotoxicity in HEK293 cells - 0 hour (AID 1224869); further: nearly all actives have a fitted effect of over 50% in size; further: potency means the concentration at half of the fitted maximal effect
Outline: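 Each value comes from one timepoint of a single continuous run in which HEK293 cells with CellTox Green were exposed to compound for up to 40 h at 37 C, dye fluorescence rising with cell death.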

[10] = qHTS RealTime-Glo MT Cell Viability Assay in HepG2 cells - 40 hour (AID 1224870); further: nearly all actives have a fitted effect of over 50% in size; further: potency means the concentration at half of the fitted maximal effect
Outline: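 HepG2 cells (600/well) mixed with RealTime-Glo MT reagent, settled 5 h at 37 C/5% CO2 before compound addition. Nonlytic NanoLuc luminescence from viable-cell prosubstrate reduction read repeatedly during 40 h treatment at 37 C.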

| Compound | Potency [1] | Potency [2] | Potency [3] | Potency [4] | Potency [5] | activity change, positive = activation [6] | Potency [7] | Potency [8] | Potency [9] | Potency [10] |
| --- | --- | --- | --- | --- | --- | --- | --- | --- | --- | --- |
| Cc1cc(O)c(Cl)c(C)c1Cl | inactive | inactive | inactive | 101 µM (active) | inactive | 1.15% (inactive) | inactive | inactive | inactive | inactive |
| c1ccc(CSCc2ccccc2)cc1 | inactive | inactive | inactive | inactive | – | – | inactive | inactive | inactive | inactive |
| CCCCCCCC(=O)[O-].CCCCCCCC(=O)[O-].[Zn+2] | inactive | inactive | inactive | inactive | – | – | inactive | inactive | inactive | inactive |
| O=[N+]([O-])c1ccccc1Nc1ccccc1 | inactive | inactive | inactive | inactive | – | – | inactive | inactive | – | inactive |
| Cc1cc(N)c(S(=O)(=O)O)cc1Cl | inactive | inactive | inactive | inactive | inactive | 5.22% (inactive) | inactive | inactive | inactive | inactive |
| CC(C)(C)C(=O)OCOC(=O)C1N2C(=O)CC2S(=O)(=O)C1(C)C (configuration not stated) | inactive | inactive | inactive | inactive | – | – | inactive | inactive | inactive | inactive |
| COc1cccc(N)c1 | inactive | inactive | inactive | inactive | inactive | -25.2% (inactive) | inactive | inactive | inactive | inactive |
| Oc1ccc2c(c1)-c1ccccc1C2 | inactive | inactive | inactive | inactive | – | -22% (inactive) | inactive | – | inactive | inactive |
| CCC(N)(CO)CO | inactive | inactive | inactive | inactive | inactive | 6.45% (inactive) | – | inactive | – | inactive |
| CC(C)(C)c1ccc(C(=O)O)cc1 | inactive | inactive | inactive | inactive | – | – | inactive | inactive | inactive | inactive |
| C=C(C)C(=O)OCC[N+](C)(C)C | inactive | inactive | inactive | inactive | – | – | inactive | inactive | inactive | inactive |
| CSc1cnc(C)cn1 | inactive | inactive | inactive | inactive | – | – | inactive | inactive | 56.4 µM (active) | inactive |
| O=C(O)c1ccc(Cl)c(Cl)c1 | inactive | inactive | inactive | inactive | inactive | -1.94% (inactive) | inactive | inactive | inactive | inactive |
| CC(C)(C)C1CCC(CC2=C(O)c3ccccc3C(=O)C2=O)CC1 (configuration not stated) | inactive | inactive | inactive | inactive | – | -24.7% [at 42.5 µM] (inactive) | inactive | inactive | inactive | inactive |
| C/C=C(\C)C(=O)OCc1ccccc1 | inactive | inactive | inactive | inactive | inactive | – | inactive | inactive | inactive | inactive |
| Clc1ccc2nsnc2c1NC1=NCCN1 | inactive | inactive | inactive | inactive | inactive | -5.33% [at 42.5 µM] (inactive) | inactive | inactive | inactive | inactive |
| CCCCN(CCCC)C(=O)N(CCCC)CCCC | inactive | inactive | inactive | – | – | – | inactive | inactive | – | inactive |
| O=C(Oc1ccccc1)c1ccccc1C(=O)Oc1ccccc1 | inactive | inactive | inactive | – | – | – | inactive | inactive | inactive | inactive |
| CCCC(c1cc(C(C)(C)C)c(O)cc1C)c1cc(C(C)(C)C)c(O)cc1C | 9.89 µM (active) | inactive | – | 25.6 µM (active) | 15.5 µM (active) | -83.3% (inactive) | 39.4 µM (active) | 19.7 µM (active) | inactive | 31.3 µM (active) |
| CC(C)OC(=O)c1cc2c(OCC(O)CNC(C)(C)C)cccc2[nH]1 (configuration not stated) | inactive | inactive | inactive | inactive | – | – | – | 9.52 µM (active) | inactive | inactive |
| O=C(OCC(COC(=O)c1ccccc1)(COC(=O)c1ccccc1)COC(=O)c1ccccc1)c1ccccc1 | inactive | inactive | – | inactive | inactive | 9.84% (inactive) | inactive | 48.9 µM (active) | inactive | inactive |
